Compounds with a hit are over-represented: about 4.3% of the library has one in this group of screens.
SMARCA2 act – SMARCA2 function activation, primary screen; MG213 cells, MMTV-luciferase reporter, dexamethasone, overnight; activation, % at 9.1 µM; 1% of 370,000 active; AID 652017; in the data active = activation above about 7.8%;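 note: 0% = vehicle wells and 100% = reference activator wells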
Wnt act – Wnt/beta-catenin pathway activation; Wnt/beta-catenin reporter cell assay, activator, plate reader; 1.2% of 300,000 active; activation, % at 9.35 µM; AID 743398; in the data active = activation above about 30%, passing the limit was not always enough; inconclusive = no clear call, values can overlap the other calls;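 note: 0% = neutral control wells and 100% = positive control wells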
HSF1 activator – increases HSF-1 driven luciferase reporter signal; NIH3T3-HGL HSF-1 luciferase reporter, MG132, 8 h; 100% = twice DMSO control signal; activation, % at 9 µM; 1.7% of 300,000 active;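 active = mean replicate activation of at least 50% with a set share of replicates each reaching 50%; inconclusive = only one of those two conditions met; inactive = mean below 50% and too few replicates reaching it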;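 note: 0% = median of the neutral control wells and 100% = twice that signal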
MITF act – activators of MITF-driven TRPM1 promoter activity in SK-MEL-5 cells; SK-MEL-5 TRPM1-promoter luciferase, 24 h; % of positive control, neutral wells = 0; activation, % at 12.5 µM; 0.75% of 300,000 active; AID 588334;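 active = mean activation of at least 80% with every replicate also reaching 80%; inconclusive = mean reaches 80% but some replicate falls short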;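 note: 0% = neutral control wells and 100% = parthenolide positive control wells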
HSF1 inhib – HSF1 inhibition. 0.77% of 300,000 active. NIH3T3-HGL HSE-luciferase, MG132-induced, luminescence 8 h; hits give low values. AID 2098. activity change, negative = inhibition, % at 7.5 µM (by protocol);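 active = more than half of replicate wells show activity change below -50%, luminescence cut by over half; inconclusive = some wells, but at most half, below -50%; inactive = no replicate well below -50%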;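 note: luciferase reports HSF-1 transcriptional activity via heat shock element; 0% = median of DMSO wells and -100% = zero luminescence signal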
esBAF inh – SWI/SNF esBAF complex inhibition; mouse ES cells, Bmi1-luciferase knock-in reporter, 24 h; 100% = twice the neutral-well signal; reporter increase, % at 12.5 µM; 2% of 350,000 active; in the data active = activation above about 40%; inconclusive = no clear call, values can overlap the other calls;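 note: 0% = median of the plate's neutral control wells and 100% = double that signal; a rise in the Bmi1 reporter signal indicates esBAF inhibition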
* hit, by the source's call; ? = inconclusive; / = no result given.

SMILES	SMARCA2 act	Wnt act	HSF1 activator	MITF act	HSF1 inhib	esBAF inh
C=CCSC1=Nc2sccc2C2=NC(=O)CN12	1	/	-81	-8	-75*	1
COc1cc2c(cc1OC)-c1cc(Nc3ccc(F)cc3)nc(=O)n1CC2	1	1	2	21	-12	/
CN(c1ccccc1)c1nc(-n2ccnc2)nc(-n2ccnc2)n1	4	/	11	-7	-2	/
COc1ccc(C(=O)Nc2cccc3c2CCCC3)cc1	2	3	2	/	8	48*
CO[C@@H]1CC[C@H]2CCOc3ccc(C#N)cc3C(=O)N(C)C[C@H](c3ccccc3)CC(=O)N(C)C[C@H]1O2	/	/	/	/	/	0
C[C@@H]1CN([C@H](C)CO)C(=O)Cc2cc(NC(=O)CCCCCC(=O)Nc3ccccc3N)ccc2O[C@@H]1CN(C)C(=O)NC1CCCCC1	/	/	/	/	/	-1
C[C@@H]1CCCCO[C@@H](CN(C)Cc2ccc(C(F)(F)F)cc2)[C@@H](C)CN([C@@H](C)CO)C(=O)c2cc(NS(=O)(=O)c3cn(C)cn3)ccc2O1	/	/	/	/	/	-3
O=C(Nc1ccc(C(F)(F)F)cc1)c1ccccc1	4	21	/	100*	/	53*
CO[C@H]1CN(C)C(=O)c2ccc(NC(=O)Nc3ccccc3)cc2OC[C@@H](C)N(C(=O)CN(C)C)C[C@@H]1C	/	/	/	/	/	-4
CC(=O)N1[C@H](CO)[C@@H](c2ccc(-c3cccc(F)c3)cc2)[C@H]1CNC(=O)C1CC1	/	/	/	/	/	2
C[C@H]1CCCCO[C@@H](CN(C)Cc2ccccc2)[C@@H](C)CN([C@@H](C)CO)C(=O)c2cc(NS(=O)(=O)c3ccc(F)cc3)ccc2O1	/	/	/	/	/	8
CC(C)(C)c1ccc(Cn2c(=O)cnc3ccccc32)cc1	-4	-12	-69	-50	-70*	-72
O=C(COc1ccccc1O)Nc1ccccc1Cl	2	/	39	48	21	52*
O=S(=O)(c1cc(Cl)ccc1Cl)N1CC2CCCN2c2ccc(C(F)(F)F)cc21 (stereo not given)	0	0	70*	/	25	-3
CCCc1cc(=O)oc2c3c(cc(OCC(=O)N[C@@H](C)C(=O)O)c12)OC(C)(C)CC3	-3	-1	67*	4	18	-4
CC(=O)c1ccc(OCc2cc(C(=O)NCCn3nc(C)cc3C)no2)cc1	2	-1	25	39	8	44*
C#CCSc1nnc(-c2ccc(O)cc2)o1	3	46*	27	?	17	69*
COc1ccc(NC(=O)Nc2ccc(N3CCOCC3)c3nonc23)c(OC)c1	0	-1	-6	9	-3	/
Cc1ccc(C(=O)COC(=O)c2ccc(O)cc2)cc1	7	22	122*	?	58	/
O=C(Oc1cccc(-n2cnnn2)c1)c1ccco1	-3	/	-8	-9	1	/
CCOC(=O)CC(=O)CSc1nc2ccc(C)cc2cc1C#N	8.8*	22	/	74	/	34
O=C(c1ccco1)N1CCN(C(=O)c2ccco2)C1=S	4	-8	/	-6	/	/
Cc1cccc2cc(CN(Cc3ccco3)C(c3nnnn3CCc3ccccc3)C(C)C)c(=O)[nH]c12 (stereo not given)	-3	-2	198*	0	138	2
Cc1[nH]c2ccccc2c1C(=O)COC(=O)c1ccccc1O	3	-1	/	111*	/	124*
COc1ccc(-n2nc(C(=O)NCC(=O)N3CCCC(C)C3)c3ccccc3c2=O)cc1Cl (stereo not given)	-1	2	15	64	6	13
SMILES	SMARCA2 act	Wnt act	HSF1 activator	MITF act	HSF1 inhib	esBAF inh
CCOc1ccc2noc3c2c1C(=O)c1ccccc1-3	6	5	32	2	6	-7
C[C@H](CO)N1C[C@H](C)[C@@H](CN(C)S(=O)(=O)c2cccs2)Oc2ccc(NC(=O)Cn3cnnn3)cc2CC1=O	/	/	/	/	/	-2
COc1cc(Cl)c(C)cc1NC(=O)c1ccc2c(c1)OCO2	1	2	26	/	5	46*
COc1ccc(-c2ccc(-c3noc(-c4ccccc4F)n3)c(OC)n2)cc1	1	/	17	9	-11	-4
CCCNC(=O)N[C@H]1CC[C@H](CC(=O)NC2CCCCC2)O[C@@H]1CO	/	/	/	/	/	-2
O=C(Cn1cc2c(n1)CCCC2)Nc1cc(-c2cccc(Cl)c2)no1	-1	6	49	/	27	51*
COc1ccc(-c2ccc(-c3noc(-c4ccco4)n3)c(OC)n2)cc1	1	4	19	54	7	48*
COc1ccc(NC(=O)Cn2c(=O)oc3cc(S(=O)(=O)N4CCCC4)ccc32)c(OC)c1	-4	-2	-20	/	-8	-12
NC(=O)CSc1nnc(NC(=O)C23CC4CC(CC(C4)C2)C3)s1	/	/	13	42	5	/
O=C(Nc1ccc(Cl)cc1)N1C[C@H]2[C@@H](c3ccccc31)[C@H](CO)N2C(=O)c1ccccn1	/	/	/	/	/	16
O[C@@H]1COC(Nc2ccc(N=Nc3ccccc3)cc2)C[C@@H]1O (stereo not given in full)	-6	46*	17	/	10	/
Cc1nc(C/C(=N\N)c2ccc(O)cc2O)cs1	-1	0	15	-8	7	/
CCN1C(=O)c2cccc3c(S(=O)(=O)Nc4ccncc4)ccc1c23	/	/	-8	-1	2	-11
O=C(NCc1cccnc1)c1ccc([N+](=O)[O-])o1	3	/	70*	-56	29	-3
O=C(Cc1ccccn1)NCC[C@@H]1CC[C@H](NS(=O)(=O)c2ccc(F)cc2)[C@H](CO)O1	/	/	/	/	/	2
Cn1cc(S(=O)(=O)Nc2ccc(Oc3ccccc3)cc2)c(=O)n(C)c1=O	-1	1	-9	-3	1	-1
C[C@@H]1CN([C@H](C)CO)C(=O)c2cccc(NC(=O)NC3CCCCC3)c2O[C@@H]1CN(C)C	/	/	/	/	/	-1
Cc1cccc(/C(N)=N/OC(=O)c2ccncc2)c1	5	34*	50	69	24	12
O=C(C[C@@H]1CC[C@H]2[C@@H](COC[C@H](O)CN2C(=O)c2cnccn2)O1)NCc1ccc(F)cc1	/	/	/	/	/	9
CCOC(=O)c1c(-c2ccccc2)nc2cc(C)ccn12	7	21	0	/	5	52*
Clc1ccccc1-c1nnc(-c2ccccc2Cl)o1	4	29	?	?	26	71*
CN(C)c1ccc(CNC(=O)c2ccc(CNc3c(N4CCCCC4)c(=O)c3=O)cc2)cc1	0	-2	61*	/	30	-3
C[C@H](CO)N1C[C@H](C)[C@@H](CN(C)Cc2ccc(Oc3ccccc3)cc2)Oc2c(NC(=O)Nc3ccc(C(F)(F)F)cc3)cccc2C1=O	/	/	/	/	/	-3
Fc1cccc(Nc2ncnc3c2cnn3-c2ccccc2)c1	-2	22	53*	54	27	57*
COc1cc(C(=O)N2C[C@H]3CC[C@H]2C3)ccc1OC1CCN(C(C)=O)CC1	-3	-1	4	3	-1	0
CO[C@H]1CN(C)C(=O)c2ccc(NC(=O)NC(C)C)cc2OC[C@@H](C)N(C(=O)CC2CC2)C[C@H]1C	/	/	/	/	/	0
CN(C)c1ccc(NC(=O)Nc2ccc3snnc3c2)cc1	3	/	14	65	3	69*

Source: PubChem BioAssay (several laboratories)
